Cruzain noTriton: qHTS Assay for Promiscuous and Specific Inhibitors of Cruzain (without detergent); Cruzipain (Trypanosoma cruzi), P25779; purified cruzain, Z-FR-AMC fluorescence, no detergent; Potency, µM, for the others: max response, negative = inhibition, actives largely listed as inhibitors; 200,000 tested, 2.3% active;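 further: plate controls were enzyme without inhibitor for no effect and buffer without enzyme for full effect; nearly all actives have a fitted effect of over 40% in size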
Target sequence (P25779 123-467 limits assumed): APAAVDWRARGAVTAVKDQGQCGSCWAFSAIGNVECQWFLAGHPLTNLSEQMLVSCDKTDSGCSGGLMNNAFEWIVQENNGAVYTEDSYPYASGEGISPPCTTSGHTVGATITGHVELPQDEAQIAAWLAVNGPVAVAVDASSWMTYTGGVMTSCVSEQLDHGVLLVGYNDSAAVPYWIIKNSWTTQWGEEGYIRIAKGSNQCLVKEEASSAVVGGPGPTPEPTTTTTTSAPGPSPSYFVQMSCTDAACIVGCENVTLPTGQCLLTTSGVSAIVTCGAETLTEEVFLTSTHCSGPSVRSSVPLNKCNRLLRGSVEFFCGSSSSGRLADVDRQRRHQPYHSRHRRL
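Detergent-free condition (0.00005% Triton X-100) in acetate buffer pH 5.5 with DTT. 1.5 nM enzyme and compound were pre-mixed 15 min, then 2 uM Z-FR-AMC substrate added; reaction progress from fluorescence change between first and third reads (60 s).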
Cruzain Triton: qHTS Assay for Promiscuous and Specific Inhibitors of Cruzain (with detergent) | Cruzipain (Trypanosoma cruzi), P25779 | purified cruzain, Z-FR-AMC fluorescence, 0.01% Triton | Potency, µM, without a hit: max response, negative = inhibition, usual class: inhibitors | 200,000 tested, 0.43% active;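 further: plate controls were neutral wells for no effect and buffer without enzyme for full effect; nearly all actives have a fitted effect of over 40% in size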
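15 min RT preincubation of 1.5 nM cruzain with compound, then 2 uM Z-FR-AMC added; kinetic AMC fluorescence, 60 s delta. Triton X-100 0.01%, pH 5.5.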
An asterisk follows results filed as active. Hits are enriched below; roughly 2.4% of the tested compounds scored in any of these assays. The call rests on the fitted dose curve; in most records, active means well fitted curve in the direction sought with a large enough effect; inconclusive means small, poorly fitted or top-dose-only effect, or another doubt; inactive means no such curve, though single readings can be large; an effect the other way counts as inactive or inconclusive. Potency means the concentration at half of the fitted maximal effect.

Results for CN(Cc1ccccc1)C(=O)c1c[nH]c2ccc(S(=O)(=O)Nc3ccccc3F)cc2c1=O ?
Cruzain noTriton: -7%; Cruzain Triton: -6%

How did O=c1c(-c2ccccc2)nc2cnc(Oc3ccccc3)nc2n1Cc1cccs1 do in these assays?
Cruzain noTriton: inconclusive; Cruzain Triton: 1%

How did Cc1cc(C)nc(-n2nc(C)c3c2NC(=O)CC3c2cc(F)ccc2F)n1 (stereo not given) do in these assays?
Cruzain noTriton: 9%; Cruzain Triton: 1%

What do the screens show for `CN1CCN(NC(=O)CN2C(=O)/C(=C/c3ccccc3F)SC2=S)CC1`?
Cruzain noTriton: -8%; Cruzain Triton: -10%

Results for Cc1ccc2c(c1)n([O-])c1c([n+]2=O)CCCC1 ?
Cruzain noTriton: -4%; Cruzain Triton: 6%

Results for O=C1NCCCc2c1oc1cc(Br)c(O)c(Br)c21 ?
Cruzain noTriton: -10%; Cruzain Triton: -1%

Results for CCOc1ccc2nc(SCC(=O)N3c4ccccc4Sc4ccccc43)c(C#N)cc2c1 ?
Cruzain noTriton: 4µM*; Cruzain Triton: -1%

What do the screens show for `Cc1ccc(Cl)cc1N1CCN(C(c2ccc(C#N)cc2)c2nnnn2C2CCCC2)CC1` (stereo not given)?
Cruzain noTriton: 20µM*; Cruzain Triton: 2%

What do the screens show for `COc1cccc(C(=O)N/N=C/c2ccc(Oc3ccc([N+](=O)[O-])cn3)c(OC)c2)c1`?
Cruzain noTriton: -5%; Cruzain Triton: -1%

How did Nc1c(C(=O)c2ccccc2)sc(Nc2ccc(Cl)c(Cl)c2)c1C(=O)Nc1ccccc1 do in these assays?
Cruzain noTriton: 5%; Cruzain Triton: -13%

How did CSCCC(NS(=O)(=O)c1cccs1)C(=O)Nc1ccc(C)c(Cl)c1 (stereo not given) do in these assays?
Cruzain noTriton: 7%; Cruzain Triton: -7%

What do the screens show for `O=C(COc1ccccc1F)Nc1nnc(SCc2cc(=O)c3ccccc3[nH]2)s1`?
Cruzain noTriton: -17%; Cruzain Triton: -2%

How did O=C1OCCN1C(=O)[C@H]1[C@H](c2ccc(Cl)cc2)C(c2ccccc2)=NN1c1ccc(Br)cc1 do in these assays?
Cruzain noTriton: 11µM*; Cruzain Triton: -3%

What do the screens show for `COc1ccc(C(=O)Nc2oc(-c3ccccc3)c(-c3ccccc3)c2C#N)cc1OC`?
Cruzain noTriton: -4%; Cruzain Triton: -1%

How did Cc1cc(C)c(C)c(S(=O)(=O)ON2C(=O)c3ccccc3C2=O)c1C do in these assays?
Cruzain noTriton: 25µM*; Cruzain Triton: 20µM*

What do the screens show for `Cc1ccc(C(=O)NN2C(=O)/C(=C/c3cccn3C)SC2=S)cc1`?
Cruzain noTriton: inconclusive; Cruzain Triton: -9%

Results for O=[N+]([O-])c1cc(C(F)(F)F)ccc1N1CCN(S(=O)(=O)c2ccc3ccccc3c2)CC1 ?
Cruzain noTriton: 25µM*; Cruzain Triton: 0%

How did Cc1ccc(C(=O)Oc2coc(CSc3nnc(NC(=O)c4cccs4)s3)cc2=O)cc1 do in these assays?
Cruzain noTriton: 25µM*; Cruzain Triton: -1%

What do the screens show for `Cc1ccc(C2CC(=O)Oc3cc4c(cc32)OCO4)cc1` (stereo not given)?
Cruzain noTriton: -17%; Cruzain Triton: -9%

What do the screens show for `CC(CNC(=O)CN1C(=O)COc2ccc(S(=O)(=O)N3CCCCCC3)cc21)c1ccccc1` (stereo not given)?
Cruzain noTriton: 24%; Cruzain Triton: -4%

How did COc1ccc(OC)c(CNc2ncnc3onc(-c4ccc(Cl)cc4)c23)c1 do in these assays?
Cruzain noTriton: -5%; Cruzain Triton: -2%

How did CC(=O)N1CCCc2cc(S(=O)(=O)N3CCC(C(=O)NCc4ccccc4)CC3)ccc21 do in these assays?
Cruzain noTriton: 5%; Cruzain Triton: -1%

How did CC(=O)N[C@H](Cc1c[nH]c2ccccc12)C(N)=O do in these assays?
Cruzain noTriton: 12%; Cruzain Triton: 2%

How did COc1cc(-c2nc(-c3ccc(NC(=O)c4ccc5c(c4)OCO5)cc3)no2)cc(OC)c1OC do in these assays?
Cruzain noTriton: inconclusive; Cruzain Triton: -3%

Results for Cc1cc(C)c2c(-n3cccc3)c(C(=O)NCCCN3CCCCC3C)sc2n1 (stereo not given) ?
Cruzain noTriton: -6%; Cruzain Triton: -2%

What do the screens show for `CC1=C(C(=O)Nc2ccc(C)cc2C)C(c2ccc(C(C)C)cc2)n2nc(C(F)(F)F)nc2N1` (stereo not given)?
Cruzain noTriton: 20%; Cruzain Triton: -3%

How did COc1ccc(C2C(C(=O)Nc3ccc(C)cc3C)=C(C)Nc3nc(SC)nn32)cc1OC (stereo not given) do in these assays?
Cruzain noTriton: -4%; Cruzain Triton: 0%

How did Cc1nc(NC(=O)c2ccccc2)sc1-c1csc(Nc2ccc(Cl)cc2)n1 do in these assays?
Cruzain noTriton: 4µM*; Cruzain Triton: 7%

How did COc1cccc(-c2csc(-c3c(N)c(C(=O)c4ccccc4)n4ccccc34)n2)c1 do in these assays?
Cruzain noTriton: 7.9µM*; Cruzain Triton: -3%

What do the screens show for `CCOc1ccccc1Nc1sc(C(=O)c2ccccc2)c(N)c1C(=O)Nc1ccccc1`?
Cruzain noTriton: inconclusive; Cruzain Triton: -2%

Results for O=C(NCc1ccc(-c2nc3ccccc3s2)cc1)c1cc2ccccc2o1 ?
Cruzain noTriton: 13µM*; Cruzain Triton: -3%

Results for CC1Cc2cc(S(=O)(=O)CCC(=O)Nc3ccc(OC(F)(F)F)cc3)ccc2N1C(=O)C1CC1 (stereo not given) ?
Cruzain noTriton: inconclusive; Cruzain Triton: -10%

What do the screens show for `COc1ccc(C(=O)N2c3nc(-c4ccco4)nn3C3(CCCCC3)[C@@H]3CCCC[C@@H]32)cc1OC`?
Cruzain noTriton: -6%; Cruzain Triton: -2%

How did Cc1cccc(CSc2nc3sc(C)c(C)c3c(=O)n2Cc2ccco2)c1 do in these assays?
Cruzain noTriton: inconclusive; Cruzain Triton: 4%

How did Cc1ccc(CNC(=O)C2CCN(S(=O)(=O)c3c(C)noc3/C=C/c3cccs3)CC2)cc1 do in these assays?
Cruzain noTriton: 0%; Cruzain Triton: -5%

How did CC(=O)c1nn(-c2cccc(Br)c2)cc1C(=O)c1ccc2ccccc2c1 do in these assays?
Cruzain noTriton: 10µM*; Cruzain Triton: 4%

Results for CC(C)C(NS(=O)(=O)c1cccs1)C(=O)NCCN1CCN(c2ccccc2)CC1 (stereo not given) ?
Cruzain noTriton: 25µM*; Cruzain Triton: 20µM*

How did Cc1ccc(N2CCN(c3nc4ccc(C)cc4n4nnnc34)CC2)c(C)c1 do in these assays?
Cruzain noTriton: -18%; Cruzain Triton: 1%

How did COc1ccc(OC)c(NC(=O)CSc2nc(=O)n(CCN(C)C)c3c2CCC3)c1 do in these assays?
Cruzain noTriton: -4%; Cruzain Triton: 0%

Results for COc1ccccc1Nc1nc(-c2sc(NC(=O)c3ccc([N+](=O)[O-])cc3)nc2C)cs1 ?
Cruzain noTriton: 4µM*; Cruzain Triton: 1%

How did COc1ccc(NC(=O)COC(=O)/C=C/C(=O)OCC(=O)Nc2ccc(OC)c(Cl)c2)cc1Cl do in these assays?
Cruzain noTriton: 25µM*; Cruzain Triton: -20%

Results for CCOc1ccc(C2C(=O)N(C3CCCCCC3)CC(=O)N2Cc2ccc(C)cc2)cc1OC (stereo not given) ?
Cruzain noTriton: inconclusive; Cruzain Triton: 1%

How did CCOC(=O)C1=C(C)NC(=S)NC1c1ccc(OC(=O)c2ccco2)cc1 (stereo not given) do in these assays?
Cruzain noTriton: inconclusive; Cruzain Triton: -8%

Results for COc1cccc(C(=O)Nc2nc(-c3ccc(Br)cc3)ns2)c1 ?
Cruzain noTriton: 25µM*; Cruzain Triton: -2%

How did Cc1ccc(NC2CC(=O)N(c3ccc(N4CCCCC4)cc3)C2=O)cc1 (stereo not given) do in these assays?
Cruzain noTriton: 7.9µM*; Cruzain Triton: -2%

How did O=C(Nc1nc2ccc(Cl)cc2s1)c1ccc(Br)o1 do in these assays?
Cruzain noTriton: 20µM*; Cruzain Triton: 0%

High-throughput results deposited in PubChem by National Center for Advancing Translational Sciences (NCATS).
